Test results published in the supplement of paper PMC6411743.
± gives the standard deviation of the averaged measurements. About 6,500 targets were measured; listed, in parts, are those with the largest changes and a random draw of the rest.

Key:
Test in all cases: NP40-soluble protein abundance relative to vehicle (solubility fold change) (ratio); higher = more soluble protein in presence of ATP
[1] = molecular target: A0A087WWP8 (UniProt Q5VWQ0)
Summary of the method: (§1)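 Jurkat crude lysate (Dounce-homogenised) was treated with eight concentrations from 0.1 to 10 mM for 10 min at room temperature, then 3 min at 37 °C. It was solubilised with 0.8% NP40 and benzonase (60 min, 4 °C) and ultracentrifuged, and the supernatant was TMT-labelled for LC-MS/MS. Intensities were vsn-normalised, and the value is the fold change against the NP40-processed vehicle per replicate, from three independent experiments.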

[2] = molecular target: T1, A0A087WWS1|Q96FV9 (UniProt Q96FV9)
T1 sequence (whole entry): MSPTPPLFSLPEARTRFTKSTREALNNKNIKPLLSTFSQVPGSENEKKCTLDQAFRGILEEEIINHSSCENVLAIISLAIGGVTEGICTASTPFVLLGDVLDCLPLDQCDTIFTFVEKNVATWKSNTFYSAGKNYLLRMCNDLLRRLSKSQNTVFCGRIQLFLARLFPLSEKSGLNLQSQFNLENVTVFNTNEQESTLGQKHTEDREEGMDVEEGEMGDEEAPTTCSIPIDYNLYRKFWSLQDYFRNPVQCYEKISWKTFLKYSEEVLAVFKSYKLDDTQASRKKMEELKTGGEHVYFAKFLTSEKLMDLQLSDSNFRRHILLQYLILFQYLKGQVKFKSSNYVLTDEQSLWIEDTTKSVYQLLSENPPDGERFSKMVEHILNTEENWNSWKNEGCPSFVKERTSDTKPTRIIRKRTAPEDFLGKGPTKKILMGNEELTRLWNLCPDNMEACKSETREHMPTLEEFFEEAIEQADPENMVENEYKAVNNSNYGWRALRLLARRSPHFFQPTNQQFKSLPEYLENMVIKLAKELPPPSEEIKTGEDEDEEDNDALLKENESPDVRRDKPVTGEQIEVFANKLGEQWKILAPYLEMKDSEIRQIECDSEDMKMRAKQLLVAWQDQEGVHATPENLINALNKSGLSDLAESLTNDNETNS
Summary of the method: as §1

[3] = molecular target: A0A087WXC5|O95299|H7C2X4 (UniProt O95299)
A0A087WXC5|O95299|H7C2X4, sequence (O95299 whole entry, one chain of several): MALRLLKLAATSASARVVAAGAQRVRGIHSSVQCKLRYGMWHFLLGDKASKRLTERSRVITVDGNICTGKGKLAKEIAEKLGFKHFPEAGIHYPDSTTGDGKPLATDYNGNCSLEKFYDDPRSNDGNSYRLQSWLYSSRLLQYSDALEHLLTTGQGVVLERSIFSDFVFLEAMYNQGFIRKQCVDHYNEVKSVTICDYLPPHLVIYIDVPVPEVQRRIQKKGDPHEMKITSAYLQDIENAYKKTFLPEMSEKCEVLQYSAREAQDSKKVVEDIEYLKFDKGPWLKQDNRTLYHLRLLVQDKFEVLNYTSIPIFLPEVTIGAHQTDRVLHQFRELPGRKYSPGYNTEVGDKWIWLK
Summary of the method: as §1

[4] = molecular target: A0A087WY00|F8W6H6|Q9Y4I1|Q9Y4I1-2|Q9Y4I1-3|G3V394 (UniProt Q9Y4I1)
A0A087WY00|F8W6H6|Q9Y4I1|Q9Y4I1-2|Q9Y4I1-3|G3V394, sequence (Q9Y4I1 whole entry, one chain of several): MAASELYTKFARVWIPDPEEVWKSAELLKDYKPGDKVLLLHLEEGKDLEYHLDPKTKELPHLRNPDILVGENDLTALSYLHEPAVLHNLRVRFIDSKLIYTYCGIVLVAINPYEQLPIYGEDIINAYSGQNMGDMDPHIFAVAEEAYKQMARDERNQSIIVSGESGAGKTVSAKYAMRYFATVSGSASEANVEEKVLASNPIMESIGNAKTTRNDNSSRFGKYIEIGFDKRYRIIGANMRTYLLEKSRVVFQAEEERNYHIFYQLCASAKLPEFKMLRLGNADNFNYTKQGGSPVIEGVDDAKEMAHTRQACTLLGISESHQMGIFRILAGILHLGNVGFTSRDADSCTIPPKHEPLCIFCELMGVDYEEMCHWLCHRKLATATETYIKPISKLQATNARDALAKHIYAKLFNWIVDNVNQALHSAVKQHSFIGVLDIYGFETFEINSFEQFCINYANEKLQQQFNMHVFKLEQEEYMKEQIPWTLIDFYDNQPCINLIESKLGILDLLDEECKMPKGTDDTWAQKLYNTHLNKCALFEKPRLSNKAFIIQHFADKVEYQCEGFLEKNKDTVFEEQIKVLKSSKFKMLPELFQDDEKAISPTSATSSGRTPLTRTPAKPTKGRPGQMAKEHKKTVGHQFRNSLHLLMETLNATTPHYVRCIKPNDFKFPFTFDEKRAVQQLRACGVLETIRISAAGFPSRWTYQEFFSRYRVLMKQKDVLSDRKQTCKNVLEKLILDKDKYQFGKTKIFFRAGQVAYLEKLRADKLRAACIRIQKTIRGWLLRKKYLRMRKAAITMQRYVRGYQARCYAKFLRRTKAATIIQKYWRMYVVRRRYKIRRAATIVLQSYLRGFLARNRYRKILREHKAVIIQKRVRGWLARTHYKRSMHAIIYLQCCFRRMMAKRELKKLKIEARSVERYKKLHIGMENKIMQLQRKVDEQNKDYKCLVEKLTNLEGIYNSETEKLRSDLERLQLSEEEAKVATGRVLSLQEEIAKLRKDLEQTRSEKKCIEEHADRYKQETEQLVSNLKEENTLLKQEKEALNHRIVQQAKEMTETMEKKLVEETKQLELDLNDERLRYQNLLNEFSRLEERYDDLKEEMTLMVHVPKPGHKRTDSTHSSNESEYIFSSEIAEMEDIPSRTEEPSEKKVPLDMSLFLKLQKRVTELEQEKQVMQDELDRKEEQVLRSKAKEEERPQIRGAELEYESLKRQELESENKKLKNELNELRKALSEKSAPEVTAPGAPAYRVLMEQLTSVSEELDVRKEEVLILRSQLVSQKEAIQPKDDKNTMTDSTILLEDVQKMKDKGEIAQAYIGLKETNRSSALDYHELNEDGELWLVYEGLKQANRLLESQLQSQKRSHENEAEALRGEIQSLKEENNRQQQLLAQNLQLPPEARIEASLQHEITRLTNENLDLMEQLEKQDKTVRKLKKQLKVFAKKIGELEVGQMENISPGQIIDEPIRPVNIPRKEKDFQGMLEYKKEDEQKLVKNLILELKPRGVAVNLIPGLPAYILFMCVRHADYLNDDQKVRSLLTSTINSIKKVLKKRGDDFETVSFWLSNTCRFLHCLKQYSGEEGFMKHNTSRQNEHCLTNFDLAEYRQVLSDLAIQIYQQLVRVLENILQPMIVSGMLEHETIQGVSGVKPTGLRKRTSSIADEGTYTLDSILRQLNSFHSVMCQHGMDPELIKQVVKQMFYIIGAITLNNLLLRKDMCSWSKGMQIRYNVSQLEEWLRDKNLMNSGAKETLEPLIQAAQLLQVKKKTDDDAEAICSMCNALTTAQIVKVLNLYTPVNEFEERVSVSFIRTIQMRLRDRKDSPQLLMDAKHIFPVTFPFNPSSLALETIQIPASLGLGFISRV
Summary of the method: as §1

[5] = molecular target: T2, A0A087WYG2|E9PFH7|Q9UPT6 (UniProt Q9UPT6)
T2 sequence (whole entry): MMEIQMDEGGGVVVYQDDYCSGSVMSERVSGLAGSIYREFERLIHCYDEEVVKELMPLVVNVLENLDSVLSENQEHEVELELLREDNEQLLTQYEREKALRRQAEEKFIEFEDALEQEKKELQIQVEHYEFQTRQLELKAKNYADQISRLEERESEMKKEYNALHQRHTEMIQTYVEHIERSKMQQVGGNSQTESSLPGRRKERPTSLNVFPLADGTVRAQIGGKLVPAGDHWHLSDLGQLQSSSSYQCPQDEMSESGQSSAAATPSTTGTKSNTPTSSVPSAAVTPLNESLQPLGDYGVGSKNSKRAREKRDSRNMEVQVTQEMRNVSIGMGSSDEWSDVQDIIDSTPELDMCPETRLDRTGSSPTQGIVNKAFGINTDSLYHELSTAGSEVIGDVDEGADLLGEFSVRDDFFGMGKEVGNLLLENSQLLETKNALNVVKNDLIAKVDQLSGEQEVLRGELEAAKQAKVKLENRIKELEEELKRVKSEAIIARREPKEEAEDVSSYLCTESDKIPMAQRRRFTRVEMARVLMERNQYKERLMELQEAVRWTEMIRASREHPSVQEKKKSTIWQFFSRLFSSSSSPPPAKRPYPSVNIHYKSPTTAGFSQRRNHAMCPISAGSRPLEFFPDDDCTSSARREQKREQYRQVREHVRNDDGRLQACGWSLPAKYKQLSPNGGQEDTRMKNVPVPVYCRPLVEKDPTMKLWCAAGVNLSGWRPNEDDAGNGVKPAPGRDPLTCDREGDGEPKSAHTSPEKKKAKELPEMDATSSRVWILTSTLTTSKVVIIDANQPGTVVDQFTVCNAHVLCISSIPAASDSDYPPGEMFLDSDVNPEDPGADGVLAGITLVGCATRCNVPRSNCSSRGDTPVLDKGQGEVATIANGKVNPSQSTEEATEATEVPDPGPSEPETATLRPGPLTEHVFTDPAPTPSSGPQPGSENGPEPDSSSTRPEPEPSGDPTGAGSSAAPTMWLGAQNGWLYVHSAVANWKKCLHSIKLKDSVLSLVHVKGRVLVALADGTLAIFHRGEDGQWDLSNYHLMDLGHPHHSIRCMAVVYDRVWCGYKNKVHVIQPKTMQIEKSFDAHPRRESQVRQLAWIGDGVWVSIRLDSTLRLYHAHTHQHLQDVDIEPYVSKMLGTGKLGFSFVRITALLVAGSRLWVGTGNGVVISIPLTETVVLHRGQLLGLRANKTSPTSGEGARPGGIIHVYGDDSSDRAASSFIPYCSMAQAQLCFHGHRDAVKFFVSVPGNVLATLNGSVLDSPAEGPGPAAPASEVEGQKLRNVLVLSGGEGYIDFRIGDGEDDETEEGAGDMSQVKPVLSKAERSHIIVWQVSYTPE
Summary of the method: as §1

A0A087WWP8, sequence (Q5VWQ0 whole entry): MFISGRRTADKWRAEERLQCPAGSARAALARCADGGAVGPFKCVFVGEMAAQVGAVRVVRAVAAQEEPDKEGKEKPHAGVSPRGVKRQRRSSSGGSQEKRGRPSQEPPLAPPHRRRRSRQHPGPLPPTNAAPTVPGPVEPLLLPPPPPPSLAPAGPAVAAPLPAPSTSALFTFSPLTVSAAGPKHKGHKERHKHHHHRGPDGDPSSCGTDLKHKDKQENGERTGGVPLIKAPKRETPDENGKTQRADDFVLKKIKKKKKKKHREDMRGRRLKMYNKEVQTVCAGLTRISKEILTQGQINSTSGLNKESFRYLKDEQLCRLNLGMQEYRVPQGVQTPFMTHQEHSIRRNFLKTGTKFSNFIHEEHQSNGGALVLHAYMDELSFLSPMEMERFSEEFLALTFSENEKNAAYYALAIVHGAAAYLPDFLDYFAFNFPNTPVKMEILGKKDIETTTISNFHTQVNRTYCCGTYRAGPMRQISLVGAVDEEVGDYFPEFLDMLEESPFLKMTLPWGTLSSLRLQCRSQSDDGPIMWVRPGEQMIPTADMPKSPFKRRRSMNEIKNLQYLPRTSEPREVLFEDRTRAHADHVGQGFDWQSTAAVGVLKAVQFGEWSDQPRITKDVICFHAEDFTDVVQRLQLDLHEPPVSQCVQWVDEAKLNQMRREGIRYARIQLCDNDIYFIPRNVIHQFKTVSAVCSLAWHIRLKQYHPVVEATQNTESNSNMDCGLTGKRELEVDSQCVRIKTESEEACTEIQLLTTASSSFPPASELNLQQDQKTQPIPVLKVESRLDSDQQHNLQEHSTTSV

Nc1ncnc2c1ncn2[C@@H]1O[C@H](COP(=O)(O)OP(=O)(O)OP(=O)(O)O)[C@@H](O)[C@H]1O [adenosine triphosphate]
NP40-soluble protein abundance ([1]; concentration: 6mM): 1.68 ± 0.048 | NP40-soluble protein abundance ([1]; concentration: 8mM): 1.68 ± 0.069 | NP40-soluble protein abundance ([1]; concentration: 10mM): 1.69 ± 0.063 | NP40-soluble protein abundance ([2]; concentration: 1mM): 1.509 ± 0.011 | NP40-soluble protein abundance ([2]; concentration: 2mM): 1.65 ± 0.068 | NP40-soluble protein abundance ([2]; concentration: 4mM): 1.89 ± 0.099 | NP40-soluble protein abundance ([2]; concentration: 6mM): 2.14 ± 0.2 | NP40-soluble protein abundance ([2]; concentration: 8mM): 2.31 ± 0.075 | NP40-soluble protein abundance ([2]; concentration: 10mM): 2.4 ± 0.13 | NP40-soluble protein abundance ([3]; concentration: 1mM): 1.03 ± 0.024 | NP40-soluble protein abundance ([3]; concentration: 2mM): 1.02 ± 0.033 | NP40-soluble protein abundance ([3]; concentration: 4mM): 0.982 ± 0.034 | NP40-soluble protein abundance ([3]; concentration: 6mM): 1 ± 0.022 | NP40-soluble protein abundance ([3]; concentration: 8mM): 1.02 ± 0.023 | NP40-soluble protein abundance ([3]; concentration: 10mM): 1 ± 0.034 | NP40-soluble protein abundance ([4]; concentration: 1mM): 2.94 ± 0.086 | NP40-soluble protein abundance ([4]; concentration: 2mM): 2.89 ± 0.071 | NP40-soluble protein abundance ([4]; concentration: 4mM): 2.94 ± 0.14 | NP40-soluble protein abundance ([4]; concentration: 6mM): 2.96 ± 0.19 | NP40-soluble protein abundance ([4]; concentration: 8mM): 2.96 ± 0.088 | NP40-soluble protein abundance ([4]; concentration: 10mM): 2.84 ± 0.062 | NP40-soluble protein abundance ([5]; concentration: 1mM): 0.979 ± 0.055 | NP40-soluble protein abundance ([5]; concentration: 2mM): 0.996 ± 0.054 | NP40-soluble protein abundance ([5]; concentration: 4mM): 0.993 ± 0.097 | NP40-soluble protein abundance ([5]; concentration: 6mM): 0.988 ± 0.094 | NP40-soluble protein abundance ([5]; concentration: 8mM): 0.959 ± 0.066 | NP40-soluble protein abundance ([5]; concentration: 10mM): 0.956 ± 0.029
